Data from PubChem BioAssay (NCATS).
Inconclusive results are not listed. Activity calls are given as the source filed them. Unless noted, calls follow the shape of the dose curve; as a rule, active = well fitted curve in the direction sought with a large enough effect; inconclusive = small, poorly fitted or top-dose-only effect, or another doubt; inactive = no such curve, though single readings can be large; an effect the other way counts as inactive or inconclusive.

What was measured:
[1] = molecular target: ATP-dependent 6-phosphofructokinase (Trypanosoma brucei brucei) (UniProt O15648); test: qHTS Assay to Find Inhibitors of T. brucei phosphofructokinase: hit validation (AID 492961);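 also: luminescence reports ADP formed as PFK phosphorylates fructose-6-phosphate with ATP; % is scaled to controls: 0 for no effect and ±100 for the full control effect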
Outline: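 ADP-Glo luminescence read-out of ADP formed by 1.25 nM PFK from 0.1 mM ATP and 0.5 mM F6P (TEA pH 8.0, 45 min, RT). Compounds titrated; activity normalized to no-enzyme and full-enzyme controls.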

[2] = S16 Schwann cell PMP22 intronic element firefly luciferase assay (AID 624032);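 also: plate controls were DMSO for no effect and PTC124 positive control mean for full effect; nearly all actives have a fitted effect of over 30% in size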
Outline: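 Luciferase reporter of PMP22 intronic-element expression in stably transfected S16 rat Schwann cells, read by ONE-Glo luminescence after 24 h compound exposure at 37 C. Activity scaled between DMSO (0%) and positive-control PTC124; concentration-effect curves quality-classified.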

CP260 = test: qHTS profiling for inhibitors of Plasmodium falciparum proliferation (AID 504749);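 also: 0% = DMSO vehicle and full inhibition = artemisinin control; nearly all actives have a fitted effect of over 60% in size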; settings: P. falciparum in erythrocytes, SYBR Green DNA, 72 h; series mostly up to 12.8 µM
Outline: (§1)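 Infected RBCs, 0.3% parasitemia/2.5% Hct final; cpd 72 h, 37 C, 5% CO2; lysis buffer with saponin/triton/SYBR Green I, o/n RT dark; FI 485/535; norm. to artemisinin (0.29 uM) and DMSO.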

PC26 = test: as above; settings: P. falciparum in erythrocytes, SYBR Green DNA, 72 h; series mostly up to 12.8 µM
Outline: as §1

CP194 = test: as above; settings: P. falciparum in erythrocytes, SYBR Green DNA, 72 h; series mostly up to 12.8 µM
Outline: as §1

CP211 = test: as above; settings: P. falciparum in erythrocytes, SYBR Green DNA, 72 h; series mostly up to 12.8 µM
Outline: as §1

CP237 = test: as above; settings: P. falciparum in erythrocytes, SYBR Green DNA, 72 h; series mostly up to 12.8 µM
Outline: as §1

CP291 = test: as above; settings: P. falciparum in erythrocytes, SYBR Green DNA, 72 h; series mostly up to 12.8 µM
Outline: as §1

CP335 = test: as above; settings: P. falciparum in erythrocytes, SYBR Green DNA, 72 h; series mostly up to 12.8 µM
Outline: as §1

DFO2036 = test: as above; settings: P. falciparum in erythrocytes, SYBR Green DNA, 72 h; series mostly up to 12.8 µM
Outline: as §1

P94_40 = test: as above; settings: P. falciparum in erythrocytes, SYBR Green DNA, 72 h; series mostly up to 12.8 µM
Outline: as §1

[3] = molecular target: Cytochrome P450 3A4 (Homo sapiens) (UniProt P08684); test: qHTS Assay for Activators of Cytochrome P450 3A4 (AID 885); also: nearly all actives have a fitted effect of over 65% in size
Outline: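 20nM CYP3A4 + 25uM Luciferin-PPXE (=KM), 200mM KPO4; cpd 10 min RT; NADPH regen, 60 min RT; stop w/ detection buffer, 20 min; luminescence. Normalized to 57 uM ketoconazole.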

CP215 = test: qHTS profiling for inhibitors of Plasmodium falciparum proliferation (AID 504749);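 also: 0% = DMSO vehicle and full inhibition = artemisinin control; nearly all actives have a fitted effect of over 60% in size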; settings: P. falciparum in erythrocytes, SYBR Green DNA, 72 h; series mostly up to 12.8 µM
Outline: as §1

CP269 = test: as above; settings: P. falciparum in erythrocytes, SYBR Green DNA, 72 h; series mostly up to 12.8 µM
Outline: as §1

CP315 = test: as above; settings: P. falciparum in erythrocytes, SYBR Green DNA, 72 h; series mostly up to 12.8 µM
Outline: as §1

GB4 = test: as above; settings: P. falciparum in erythrocytes, SYBR Green DNA, 72 h; series mostly up to 12.8 µM
Outline: as §1

[4] = molecular target: Cytochrome P450 2C9 (Homo sapiens) (UniProt P11712); test: qHTS Assay for Inhibitors and Substrates of Cytochrome P450 2C9 (AID 883); also: % is scaled to controls: 0 for no effect and ±100 for the full control effect; nearly all actives have a fitted effect of over 60% in size
Outline: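 Luminescent read-out of deoxyluciferin hydroxylation, normalized to 57uM sulphaphenazole (AC100). Reaction: 10nM enzyme, 100uM Luciferin-H (equal to KM), 25mM KPO4, 10 min compound preincubation, then 60 min with NADPH regeneration, both at 37C.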

[5] = qHTS Assay for Identification of Small Molecule Agonists for Hypoxia Response Element Signaling Pathway (AID 914; active = well fitted activation curve with a large enough effect in the signal ratio, with a control signal flat, not every such curve was filed as active; the % refers to the signal ratio; also: % of control where 0% means no effect); settings: ME-180 (cervical carcinoma) HRE-bla reporter, beta-lactamase ratio, CoCl2, 17 h; activation: active compounds read high
Outline: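 Compounds in a titration series were added to ME-180 reporter cells alongside an EC50 level of CoCl2. After 17 hours, beta-lactamase activity was read as the 460nm/530nm emission ratio of CCF4, giving AC50 values.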

[6] = molecular target: Cytochrome P450 2D6 (Homo sapiens) (UniProt P10635); test: qHTS Assay for Inhibitors and Substrates of Cytochrome P450 2D6 (AID 891); also: potency is read from the fitted curve at half-maximal effect; nearly all actives have a fitted effect of over 60% in size
Outline: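 Human CYP2D6 (5 nM) with 30 uM Luciferin-ME EGE (at Km) in 100 mM KPO4, compound preincubated 10 min, then NADPH regeneration system for 60 min at room temperature. Luciferin read by luminescence; normalized to 1.43 uM quinidine.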

ATP-dependent 6-phosphofructokinase (Trypanosoma brucei brucei), sequence (O15648 whole entry, looked up): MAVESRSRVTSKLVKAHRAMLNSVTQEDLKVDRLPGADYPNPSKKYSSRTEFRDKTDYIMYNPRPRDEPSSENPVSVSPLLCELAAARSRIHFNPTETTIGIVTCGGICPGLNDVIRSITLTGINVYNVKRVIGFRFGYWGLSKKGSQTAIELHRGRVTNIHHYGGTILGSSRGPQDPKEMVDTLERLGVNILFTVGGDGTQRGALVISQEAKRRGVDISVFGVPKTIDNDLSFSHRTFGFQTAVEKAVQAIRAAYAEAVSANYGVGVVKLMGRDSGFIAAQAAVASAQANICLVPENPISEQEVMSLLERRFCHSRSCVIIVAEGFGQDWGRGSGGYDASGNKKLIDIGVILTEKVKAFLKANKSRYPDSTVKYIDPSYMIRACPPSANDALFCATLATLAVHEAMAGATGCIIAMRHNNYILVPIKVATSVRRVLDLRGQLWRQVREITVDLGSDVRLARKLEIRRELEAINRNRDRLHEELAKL
Cytochrome P450 3A4 (Homo sapiens), sequence (P08684 whole entry, looked up): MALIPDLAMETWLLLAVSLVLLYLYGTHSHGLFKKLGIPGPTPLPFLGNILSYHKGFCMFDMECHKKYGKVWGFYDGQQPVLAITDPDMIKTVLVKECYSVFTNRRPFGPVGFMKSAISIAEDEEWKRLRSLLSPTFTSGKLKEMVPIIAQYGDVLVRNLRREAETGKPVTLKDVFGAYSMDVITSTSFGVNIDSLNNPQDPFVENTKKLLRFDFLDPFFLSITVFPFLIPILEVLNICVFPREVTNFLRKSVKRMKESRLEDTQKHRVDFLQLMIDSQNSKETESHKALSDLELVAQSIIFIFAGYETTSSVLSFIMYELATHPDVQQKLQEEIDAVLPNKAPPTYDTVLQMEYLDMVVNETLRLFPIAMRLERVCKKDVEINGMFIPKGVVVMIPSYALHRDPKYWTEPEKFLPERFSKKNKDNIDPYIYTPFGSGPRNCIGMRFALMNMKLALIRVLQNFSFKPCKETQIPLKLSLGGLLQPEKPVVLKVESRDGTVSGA
Cytochrome P450 2D6 (Homo sapiens), sequence (P10635 whole entry, looked up): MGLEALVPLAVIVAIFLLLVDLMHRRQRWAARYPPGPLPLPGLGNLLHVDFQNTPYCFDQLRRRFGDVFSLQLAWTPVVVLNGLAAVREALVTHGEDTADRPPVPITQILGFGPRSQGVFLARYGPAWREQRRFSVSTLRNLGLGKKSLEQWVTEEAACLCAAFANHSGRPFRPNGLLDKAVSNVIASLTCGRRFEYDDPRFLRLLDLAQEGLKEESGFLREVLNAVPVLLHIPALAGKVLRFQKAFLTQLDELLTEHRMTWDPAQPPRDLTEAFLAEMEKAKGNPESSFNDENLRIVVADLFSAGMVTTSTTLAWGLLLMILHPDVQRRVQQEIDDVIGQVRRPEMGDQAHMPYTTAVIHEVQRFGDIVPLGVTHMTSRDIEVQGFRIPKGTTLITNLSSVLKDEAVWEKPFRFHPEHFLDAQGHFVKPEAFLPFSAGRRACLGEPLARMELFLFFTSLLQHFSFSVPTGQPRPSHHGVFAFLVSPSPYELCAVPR
Cytochrome P450 2C9 (Homo sapiens), sequence (P11712 whole entry, looked up): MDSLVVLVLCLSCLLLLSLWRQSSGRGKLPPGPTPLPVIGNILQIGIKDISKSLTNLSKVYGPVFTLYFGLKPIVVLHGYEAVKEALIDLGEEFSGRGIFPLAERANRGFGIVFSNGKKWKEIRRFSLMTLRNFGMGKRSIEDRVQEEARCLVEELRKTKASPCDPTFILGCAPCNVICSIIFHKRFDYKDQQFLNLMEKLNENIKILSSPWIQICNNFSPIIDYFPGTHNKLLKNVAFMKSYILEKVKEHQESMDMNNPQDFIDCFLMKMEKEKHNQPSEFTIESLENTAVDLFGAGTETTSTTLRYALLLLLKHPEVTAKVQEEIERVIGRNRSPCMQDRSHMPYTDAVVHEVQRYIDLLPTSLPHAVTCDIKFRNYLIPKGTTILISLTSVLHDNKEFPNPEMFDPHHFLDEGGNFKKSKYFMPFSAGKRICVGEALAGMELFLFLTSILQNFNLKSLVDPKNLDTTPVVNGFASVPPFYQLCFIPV

CS(=O)(=O)c1ccc([C@H](O)[C@H](CO)NC(=O)C(Cl)Cl)cc1
inactive: outcome [1] | Potency [2] | Potency (CP260) | Potency (PC26)

CNC[C@H](O)c1ccc(OC(=O)C(C)(C)C)c(OC(=O)C(C)(C)C)c1
inactive: outcome [1] | Potency (CP194) | Potency (CP211) | Potency (CP237) | Potency (CP260) | Potency (CP291) | Potency (CP335) | Potency (DFO2036) | Potency (P94_40)

CC(=O)[C@@]1(O)CC[C@H]2[C@H]3C[C@@H](C)C4=CC(=O)C=C[C@]4(C)[C@@]3(F)[C@@H](O)C[C@]21C
inactive: Potency [3] | Potency (CP194) | Potency (CP211) | Potency (CP215) | Potency (CP237) | Potency (CP260) | Potency (CP269) | Potency (CP291) | Potency (CP315) | Potency (CP335) | Potency (GB4) | Potency (P94_40)

O=C1O[C@H](CN2CCOCC2)CN1/N=C\c1ccc([N+](=O)[O-])o1
inactive: Potency [2] | Potency (CP194) | Potency (CP211) | Potency (CP215) | Potency (CP269) | Potency (CP291) | Potency (CP315) | Potency (CP335) | Potency (GB4) | Potency (PC26)

CC(=O)N(C[C@@H](C)C(=O)O)c1c(I)cc(I)c(N)c1I
inactive: Potency [4] | Potency [2] | Potency (CP237) | Potency (CP260) | Potency (CP335) | Potency (P94_40)

COc1ccc([C@@H]2CC(=O)c3c(O)cc(O[C@H]4O[C@@H](CO[C@H]5O[C@@H](C)[C@@H](O)[C@@H](O)[C@@H]5O)[C@@H](O)[C@@H](O)[C@@H]4O)cc3O2)cc1O
inactive: activation [5] -3.87% | outcome [1] | Potency [2] | Potency (CP194) | Potency (CP211) | Potency (CP215) | Potency (CP237) | Potency (CP260) | Potency (CP269) | Potency (CP291) | Potency (CP315) | Potency (DFO2036) | Potency (GB4) | Potency (P94_40) | Potency (PC26)

O=C(NC[C@@H](O)CO)c1c(I)c(C(=O)NC[C@@H](O)CO)c(I)c(N(CCO)C(=O)CO)c1I
inactive: outcome [1] | Potency (CP194) | Potency (CP211) | Potency (CP215) | Potency (CP237) | Potency (CP260) | Potency (CP269) | Potency (CP291) | Potency (CP315) | Potency (CP335) | Potency (DFO2036) | Potency (GB4) | Potency (PC26)

CC1(C)O[C@@H]2C[C@H]3[C@H]4C[C@H](F)C5=CC(=O)CC[C@]5(C)[C@@H]4[C@H](O)C[C@]3(C)[C@]2(C(=O)CO)O1
inactive: outcome [1] | Potency [2] | Potency (CP194) | Potency (CP211) | Potency (CP237) | Potency (CP260) | Potency (CP269) | Potency (CP291) | Potency (CP315) | Potency (CP335) | Potency (DFO2036) | Potency (GB4) | Potency (P94_40) | Potency (PC26)

O=C(Nc1ccccc1)OC[C@H](CN1CCCCC1)OC(=O)Nc1ccccc1
active: Potency [6] 398 nM
inactive: outcome [1] | Potency [2] | Potency (CP194) | Potency (CP211) | Potency (CP215) | Potency (CP260) | Potency (CP269) | Potency (CP291) | Potency (CP315) | Potency (CP335) | Potency (DFO2036) | Potency (GB4) | Potency (P94_40) | Potency (PC26)

CC[N+](CC)(CC)CC[C@](O)(c1ccccc1)C1CCCCC1
active: Potency [6] 20 nM
inactive: outcome [1] | Potency (CP194) | Potency (CP211) | Potency (CP215) | Potency (CP237) | Potency (CP269) | Potency (CP315) | Potency (CP335) | Potency (GB4) | Potency (P94_40)

CO[C@H]1[C@H](O[C@H]2O[C@@H](C)[C@@H](O[C@@H]3C[C@](C)(O)[C@H](OC(=O)CC(C)C)[C@H](C)O3)[C@@H](N(C)C)[C@@H]2O)[C@@H](CC=O)C[C@@H](C)[C@@H](O)/C=C\C=C/C[C@@H](C)OC(=O)C[C@H]1OC(C)=O
inactive: Potency [3] | outcome [1] | Potency [2]

CN1C(=O)C[C@H](c2ccccc2)C1=O
inactive: outcome [1] | Potency [2] | Potency (CP194) | Potency (CP211) | Potency (CP215) | Potency (CP260) | Potency (CP269) | Potency (CP291) | Potency (CP315) | Potency (CP335) | Potency (DFO2036) | Potency (GB4) | Potency (P94_40) | Potency (PC26)

CC(=O)OCC(=O)[C@@]1(O)CC[C@@H]2[C@H]3CCC4=CC(=O)C=C[C@]4(C)[C@]3(F)[C@@H](O)C[C@@]21C
inactive: Potency [2] | Potency (CP194) | Potency (CP211) | Potency (CP215) | Potency (CP237) | Potency (CP260) | Potency (CP269) | Potency (CP291) | Potency (CP315) | Potency (CP335) | Potency (GB4) | Potency (PC26)
